Reference: PubChem BioAssay (NCATS)
Results filed as inconclusive are left out. A call without a number means that no potency is given here. A number with no mark means an inactive call. Active and inactive are the calls of the source. Calls come from the whole dose curve; as a rule, active = well fitted curve in the direction sought with a large enough effect; inconclusive = small, poorly fitted or top-dose-only effect, or another doubt; inactive = no such curve, though single readings can be large; an effect the other way counts as inactive or inconclusive.

Tests used:
[1] = molecular target: Aldehyde dehydrogenase, mitochondrial (Homo sapiens) (UniProt P05091); assay: qHTS for Inhibitors of the Aldehyde Dehydrogenase Family (ALDH2) Primary screen (AID 2061308); note: nearly all actives have a fitted effect of over 55% in size
[2] = molecular target: Retinaldehyde dehydrogenase 3 (Homo sapiens) (UniProt P47895); assay: qHTS for Inhibitors of the Aldehyde Dehydrogenase Family (ALDH1A3) Primary screen (AID 2061315)

CC1=C(C(=O)Nc2ccccc2C)C(c2ccccc2Br)N=C(Nc2nc3ccccc3o2)N1 (stereo not given) was tested, and the Potency [1] was “inactive” and the Potency [2] was “inactive”.

For O=C1CCCC2=C1C(c1ncccc1C(F)(F)F)N=C(Nc1nc3ccccc3o1)N2 (stereo not given), the Potency [1] was “inactive” and the Potency [2] was “inactive”.

For COc1ccc(C2Nc3ccccc3C(=O)N2Cc2ccco2)cc1COc1c(C)cc(NC(C)=O)cc1C (stereo not given), the Potency [1] was “inactive” and the Potency [2] was “inactive”.

For Brc1cnc2nc(SCc3ccncc3)[nH]c2c1, the Potency [1] was “inactive” and the Potency [2] was “inactive”.

For CC(=O)O[C@H]1CC(C)(C)CC2[C@]13CO[C@@]21CCC2[C@@]4(C)CC[C@H](O[C@@H]5OC[C@H](O[C@@H]6O[C@H](CO)[C@@H](O)[C@H](O)[C@H]6O[C@@H]6OC[C@@H](O[C@@H]7O[C@H](CO)[C@@H](O)[C@H](O)[C@H]7O)[C@H](O)[C@H]6O)[C@H](O)[C@H]5O[C@@H]5O[C@H](CO)[C@@H](O)[C@H](O)[C@H]5O)[C@@](C)(CO)C4CC[C@@]2(C)[C@]1(C)C[C@H]3O (stereo not given in full), the activity change, negative = inhibition [1] was 0.34% [at 11.2 µM] and the activity change, negative = inhibition [2] was 11.1% [at 11.2 µM].

For CCN(CC)C(=O)COC(=O)c1ccc(S(C)(=O)=O)c([N+](=O)[O-])c1, the Potency [1] was “inactive” and the Potency [2] was “inactive”.

In the case of CCCn1c(C)nc2c(N(CCN(C)C)Cc3ccccc3)nc(C)nc21, the Potency [1] is reported as “inactive” and the Potency [2] is reported as “inactive”.

With C/C=C(/C)C(=O)O[C@H]1C=C(CO)C(=O)[C@H](OC(=O)/C(C)=C/CO)[C@H]1C(C)C the Potency [1] was “inactive” and the Potency [2] was “inactive”.

Cc1ccc(-c2ccc(=O)n(CCN)n2)cc1 was tested, and the Potency [1] was “inactive” and the Potency [2] was “inactive”.

With O=C1CCCC2=C1C(c1[nH]ncc1Cl)NC(=NCc1cccs1)N2 (stereo not given) the Potency [1] was “inactive” and the Potency [2] was “inactive”.
